Source: PubChem BioAssay (NCI)
Compounds without any hit were thinned out: in the full panel of roughly 83,000, 20% have a hit.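 Compound tested at a single concentration for 48 hours in 96-well plates; a percent growth value below 10 was scored as active.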 Activity calls are given as the source filed them.

Test system: LOX IMVI melanoma
Experiment: NCI-60 one-dose screen, 48 h (100 = growth as untreated, 0 = no growth, -100 = all killed)
Conditions: 10 µM unless noted

Compound	growth
COc1ccc(-c2nc(N=Nc3c(O)[nH]c4ccccc34)nc(N3CCOCC3)c2C#N)cc1	66.8% (inactive)
COc1cc2nc(-c3ccc(C(F)(F)F)cc3)cc(OCCN3CCCC3)c2cc1OC	27% (inactive)
NC(=S)N/N=C(/c1ccccc1)c1ccccc1N	96.1% (inactive)
C=C(C)[C@@H]1CC[C@]2(C=O)CC[C@]3(C)[C@H](CC[C@@H]4[C@@]5(C)CCCNC(C)(C)[C@@H]5CC[C@]43C)[C@@H]12	84.9% (inactive)
CCCNC(=O)Oc1ccc(/C(=C(\C)c2ccccc2)c2ccc(OCCN3CCCCC3)cc2)cc1	73.8% (inactive)
CCOC(=O)Oc1c(OC)cc(C(=O)O[C@@H]2C[C@@H]3CN4CCc5c([nH]c6cc(OC)ccc56)[C@H]4C[C@@H]3[C@H](C(=O)OC)[C@H]2OC)cc1OC	14.4% (inactive)
COc1ccc(OC)c(/C=C/[C@H]2O[C@@H](C)[C@H](O)[C@@H]2O)c1	99.8% (inactive)
CCC(=O)c1ccc(O)c(OC)c1	102% (inactive)
Clc1cc(Cl)cc(N2N=C(c3cccc(Nc4ccncc4)c3)CC2c2ccccc2)c1 (stereo not drawn)	-81.2% (active)
Fc1cc(C2=NNC(c3ccc[nH]3)C2)ccc1-n1ccc(C(F)(F)F)n1 (stereo not drawn)	94.2% (inactive)
Clc1nc(Nc2ccccc2)nc(Nc2ccccc2)n1	94.1% (inactive)
Cn1c(=O)c2[nH]c(CCCc3nc4c([nH]3)c(=O)n(C)c(=O)n4C)nc2n(C)c1=O	105% (inactive)
C=C1C(=O)O[C@H]2[C@H]1CC/C(COC(=O)NCCc1c[nH]c3ccc(Cl)cc13)=C\CC[C@@]1(C)O[C@@H]21	-82.4% (active)
Cc1[nH]c(C(=O)Nc2ccccc2OCc2cccc(C(=O)NCCN)c2)c(Cl)c1Cl	-48.1% (active)
COc1cc2oc(-c3cccc(C(=O)Nc4ccc(Cl)cc4)c3)cc(=O)c2c(OC)c1OC	2.16% (active)
O=C(Nc1nc2ccc(S(=O)(=O)Nc3ccc(C4(C(F)(F)F)CC4)cc3)cc2[nH]1)c1cnccn1	38.3% (inactive)
CCCCCCCCCCN=C(N)N=C(N)N	47.3% (inactive)
CC(C)NC(=O)N1C(=O)CCC1NNC(=O)c1ccc([N+](=O)[O-])cc1 (stereo not drawn)	93.9% (inactive)
N#Cc1cc(-c2nc3ccccc3s2)c(=O)n(NS(=O)(=O)c2ccc(Cl)cc2)c1N	97% (inactive)

Compound	growth
O=C1c2ccccc2-c2c1c1c(NCCCO)nc3ccccc3c1n2Cc1ccccc1	2.25% (active)
COC(=O)N[C@H]1CCc2cc(OC)c(OC)c(OC)c2-c2ccc(SC)c(=O)cc21	15.7% (inactive)
COc1nccnn1	94.9% (inactive)
Cc1ccc(C(=O)Nc2ccccc2C(=O)N/N=C(\c2ccccc2)c2ccccn2)cc1	5.79% (active)
CCCCN(CCCC)CCc1c(C)cc(C)c(CCN(CCCC)CCCC)c1O	28.2% (inactive)
Nc1cc(N)c2cccnc2c1O	42.3% (inactive)
CN1CCCC1=Nc1ccccc1	96.6% (inactive)
COc1ccc(CNC(=O)COc2ccc(/C=N/Nc3nc4ccccc4s3)cc2)cc1	46.5% (inactive)
O=C1OC(=O)C2C1CC=CC2c1ccccc1 (stereo not drawn)	71.7% (inactive)
COc1ccc(CC(C)=C(c2ccc(OCCN(C)C)cc2)c2ccc(OCCN(C)C)cc2)cc1	71.5% (inactive)
O=C(N=Nc1c(O)[nH]c2ccc(F)cc12)c1cc2ccccc2[nH]1	97.3% (inactive)
O=S(=O)(NCCNc1nccc(-c2c(-c3cccc(F)c3)nc3occn23)n1)c1cccc2ccccc12	59.7% (inactive)
O=S(=O)(c1ccc(N/N=C\c2ccccc2)cc1)c1ccc(N/N=C/c2ccccc2)cc1	63.4% (inactive)
CCOc1ccc(/C=N/Nc2cc(C)nc3ccc(Cl)cc23)cc1	-85.6% (active)
CC(C)Cc1ccc(C(C)C(=O)NCc2c[nH]c3ccc(Cl)cc23)cc1 (stereo not drawn)	96% (inactive)
COc1ccccc1OCC(=O)N1CCCCCC1	93.6% (inactive)
Nc1nc(SN=Nc2ccc(S(N)(=O)=O)cc2)c2[nH]cnc2n1	-9.46% (active)
COc1ccc(C2CC(n3nnnc3-c3ccccc3)=NN2)cc1 (stereo not drawn)	22% (inactive)
CC(c1ccccc1)n1ccnc1CO (stereo not drawn)	96.3% (inactive)
